D1 ag = Allosteric Agonists of the Human D1 Dopamine Receptor: qHTS | HEK293 T-REx D1 cells, calcium flux, agonist mode | AID 504660, 2011 | 360,000 tested, 1% active | activation, % at 2 µM | D(1A) dopamine receptor (Homo sapiens), P21728; also: 0% is about no effect
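Agonism was scored from calcium flux recorded over 180 s (1 read/s) after pintool compound addition, following a 10-cycle baseline. Cells were inducible force-coupled HEK293 TREx D1, plated overnight at 30 C and loaded with no-wash calcium dye.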
D1 PAM = Potentiators of Human D1 Dopamine Receptor: qHTS; AID 504651, 2011; potentiation, % at 10 µM; HEK293 TREx D1 cells, calcium flux, dopamine EC20 potentiation; 360,000 tested, 0.036% active; in the data active = potentiation above about 30%; also: 0% is about no effect
D1 antag = Antagonist of Human D 1 Dopamine Receptor: qHTS. 360,000 tested, 3.2% active. HEK293 TREx D1 cells, calcium flux, dopamine EC80; hits give low values. D(1A) dopamine receptor (Homo sapiens), P21728. activity change, negative = inhibition, % at 10 µM; in the data active = activity change below about -30%; also: % is scaled to controls: 0 for no effect and ±100 for the full control effect
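HEK293 T-REx cells expressing inducible, force-coupled D1 receptor; no-wash Ca dye, 30–90 min RT. Cmpd → 180 s read at 1 Hz → EC80 DA → 180 s read.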
TRHR agonist = qHTS for Small Molecule Agonists and Allosteric Enhancers of Human TRH Receptor: Primary Screen for Agonists. Thyrotropin-releasing hormone receptor (Homo sapiens), P34981. AID 493084, 2011. activation, % at 2 µM. 360,000 tested, 0.18% active. TRHR cells, calcium flux fluo-8, FDSS agonist mode; also: 0% is about no effect
Target sequence (P34981 whole entry, looked up): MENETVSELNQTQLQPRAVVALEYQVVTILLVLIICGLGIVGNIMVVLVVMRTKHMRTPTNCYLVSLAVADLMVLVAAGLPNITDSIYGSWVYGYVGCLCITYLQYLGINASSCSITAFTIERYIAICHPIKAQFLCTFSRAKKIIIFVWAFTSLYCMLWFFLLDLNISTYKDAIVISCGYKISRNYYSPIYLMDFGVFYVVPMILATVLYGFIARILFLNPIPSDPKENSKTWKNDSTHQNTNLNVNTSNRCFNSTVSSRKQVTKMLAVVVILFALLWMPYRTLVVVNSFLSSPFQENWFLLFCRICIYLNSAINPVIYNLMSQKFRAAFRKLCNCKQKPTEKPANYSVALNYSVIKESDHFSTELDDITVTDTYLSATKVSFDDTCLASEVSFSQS
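Steps: seed TRHR cells overnight; add fluo-8 no-wash Ca dye, RT 30 min–1.5 h; record 10 s baseline; pin-transfer compounds; monitor fluorescence 1 cycle/s for the agonist window. Calcium increases flag candidate agonists.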
TRHR enhancer = qHTS for Small Molecule Agonists and Allosteric Enhancers of Human TRH Receptor: Primary Screen for Enhancers. Thyrotropin-releasing hormone receptor (Homo sapiens), P34981. TRHR cells, fluo-8 calcium fluorescence, EC20 TRH enhancement. enhancement, % at 2 µM. AID 493056, 2011. 360,000 tested, 0.66% active; in the data active = enhancement above about 30%; also: 0% is about no effect
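TRHR-expressing cells loaded with fluo-8 calcium dye were read kinetically (ex 480/em 530) during compound addition, then stimulated with an EC20 of TRH (10 nM final). Enhancement of the Gq-mediated intracellular calcium response was scored.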
Numbers without * were called inactive; . = not tested or not shown; ! = repeats disagree. Most compounds without a hit are left out; they make up all but 4.7% or so of the library. Rule as the data show it, unless noted: active = activation above about 30%; inactive = the rest.

SMILES	D1 ag	D1 PAM	D1 antag	TRHR agonist	TRHR enhancer
CC1Sc2ccc(S(=O)(=O)CCC(=O)N3CCN(c4cccc(Cl)c4)CC3)cc2NC1=O (configuration not stated)	10	5	-42*	-1	0
COC(=O)C1=C(N)c2c(F)cccc2C1(C#N)c1ccccc1 (configuration not stated)	0	-5	-32*	0	-3
CCC(C(=O)N1CCN(c2ccccc2F)CC1)n1nc(C)c2sc3ccccc3c2c1=O (configuration not stated)	3	2	1	0	6
CCOC(=O)c1ccc(NS(=O)(=O)c2ccc3c(c2)OCCO3)cc1	25	-6	-36*	3	15
COc1ccc(Br)cc1CN1CCCC(C(=O)N2CCCCC2)C1 (configuration not stated)	1	-7	-26	0	-3
O=C(Nc1ccccc1O)c1ccccc1O	17	-2	-11	3	4
CCOC(=O)C1=C(CN2CCN(c3ccccc3OC)CC2)NC(=O)NC1c1ccccc1 (configuration not stated)	2	-3	-32*	1	-1
Cc1ccc(-c2cc(-c3c(C)nn(C)c(=O)c3N)[nH]n2)cc1	3	0	27	1	4
Cc1cc2c(s1)c1cnn(Cc3cccc(Cl)c3F)c(=O)c1n2C	1	6	11	0	2
O=C(CCCn1c(SCC(=O)NCC2CCCO2)nc2ccccc2c1=O)NCc1ccccc1 (configuration not stated)	2	0	-1	-1	-8
Cc1cn2c(=O)cc(COc3cccc(NC(=O)c4ccccc4C)c3)nc2s1	-2	-2	-21	-1	-3
C/C(N)=C(/C#N)C(=O)CSc1nnnn1-c1ccccc1	2	0	0	0	1
Cc1ccc(NC(=O)Cc2cccs2)cc1Cl	-1	1	-12	-1	-7
Cc1cc(C)c2sc(N3CCN(C(=O)c4ccc(N(C)C)cc4)CC3)nc2c1	0	-2	.	0	4
O=C(Nc1ccc2oc(-c3cc(Br)ccc3Cl)nc2c1)c1cc2ccccc2o1	0	-2	11	-1	13
CC(C)C[C@H](NC(=O)c1nc[nH]c1C(=O)N1CCc2ccccc2C1)C(=O)OC(C)(C)C	-1	1	-6	0	-1
CCOC(=O)c1sc(=S)n(C)c1C	2	2	2	0	0
Cc1ccc(Cl)cc1NC(=O)Nc1cccs1	24	-9	-63*	1	-3
O=C(COc1ccc(C(=O)c2ccccc2)cc1)NC1CCCCC1	13	-3	-31*	0	-2
Cc1ccc(OCC(=O)NC(C)c2ccc(Cl)c(Cl)c2)c([N+](=O)[O-])n1 (configuration not stated)	10	-8	-36*	0	-5
Cn1cc(C(=O)N2CCc3ccccc3C2)c(=O)c2cc(S(=O)(=O)N3CCOCC3)ccc21	-2	0	-6	1	7
Cc1nn(C)c(Cl)c1C(=O)NC(C(=O)O)c1ccccc1 (configuration not stated)	1	-3	-7	0	-4
FC(F)(F)c1cc(-c2ccco2)nc(NCc2ccccc2)n1	8	-5	33	1	-4
Cc1ccc(S(=O)(=O)N(Cc2cccc(C)c2)C(=O)N2CCN(C)CC2)cc1	0	-4	-13	3	-3
COCCN(C(=O)CSc1nc(-c2ccccc2)cn1N)c1c(N)n(Cc2ccccc2)c(=O)[nH]c1=O	-1	-6	12	0	-6
SMILES	D1 ag	D1 PAM	D1 antag	TRHR agonist	TRHR enhancer
c1ccc(-c2nc3ccccc3[nH]2)cc1	0	2	3	0	13
CCc1ccc(NC(=O)CC2C(=O)N(c3ccc(Cl)cc3)C(=O)N2C2CCCC2)cc1 (configuration not stated)	8	0	-3	2	11
O=C(/C=C/c1ccc([N+](=O)[O-])cc1)NCCN1C(=O)S/C(=C\c2ccc(F)cc2)C1=O	1	-4	-31*	0	3
O=C(NCC(c1ccc(F)cc1)N1CCOCC1)c1ccccc1F (configuration not stated)	1	-9	-39*	0	-3
CCCSc1ncc(Cl)c(C(=O)Nc2c(C(=O)c3ccc(F)cc3)oc3ccccc23)n1	0	-1	3	1	-9
COc1ccc(S(=O)(=O)Oc2ccc3ccccc3c2)cc1	13	-12	-39*	0	-5
CCOCC(=O)Nc1cccc(OC)c1	1	-1	2	0	30*
Cn1c(=O)c2cc(S(=O)(=O)NC(Cc3ccccc3)C(=O)NCC3CCCO3)ccc2n(C)c1=O (configuration not stated)	-3	-6	-39*	0	2
COc1cccc(-c2ncc3ccccc3c2COC(=O)c2ccc(F)cc2)c1	2	1	.	0	-1
O=C(COc1ccc2c(c1)CCC2)N1CCN(c2cccc(C(F)(F)F)c2)CC1	8	-2	-44*	0	20
CN1CCC/C1=C/C=C1\SC(=S)NC1=O	81*	-1	10	48*	10
Cc1cc2c(s1)c1cnn(Cc3ccc(C)c(F)c3)c(=O)c1n2C	2	4	-27	0	7
Cc1ccc(CN2CCN(C3CCN(S(=O)(=O)N(C)C)CC3)C(=O)C2=O)cc1	2	-2	-9	0	-2
O=S(=O)(c1ccc2ccccc2c1)N1CCN(Cc2ccccn2)CC1	51*	-1	5	0	11
OC(CNC1CCCCC1)COCCOc1ccc(Br)cc1 (configuration not stated)	48*	-1	-30*	0	-1
CCC(=O)Nc1nc2ccc(NC(=O)COc3ccccc3)cc2s1	2	-4	-72*	-1	-21
COc1ccc(CNC(=O)CN(C)S(=O)(=O)c2ccc3[nH]c4c(c3c2)CCCC4)cc1	-1	0	-4	1	47*
CCOC(=O)C1=C(N)N(c2cc(S(=O)(=O)N3CCOCC3)ccc2Cl)C(=O)C1	3	3	14	0	0
Cc1cc(-c2ccc(C)c(S(=O)(=O)NC3CCCCC3)c2)on1	0	-2	-1	0	-1
COC(=O)CN(c1cc(C(F)(F)F)ccc1Cl)S(C)(=O)=O	4	-6	-39*	0	-4
CCCn1c(CCC(=O)Nc2ccc(OCC)cc2)nc2cccnc21	-1	-3	-6	-2	21
COc1cc(-c2nc3ccc(C)cn3c2Nc2ccc(Cl)cc2)ccc1O	2	-1	-5	-1	-1
